Measurements: PubChem BioAssay (NCI)
About 83,000 compounds went through this panel and 20% of them were active in at least one assay; those are over-represented in the sample as a whole.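 Method: cells in 96-well plates; compound added at one concentration; 48 h incubation; percent growth measured; values under 10 scored active.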 Activity calls are given as the source filed them.

Columns and labels:
Assay in all cases: NCI-60 one-dose screen, 48 h (100 = growth as untreated, 0 = no growth, -100 = all killed)
Conditions in all cases: 10 µM unless noted
HCT-15 colon = test system: HCT-15 colon
HT29 colon = test system: HT29 colon
SNB-75 CNS = test system: SNB-75 CNS
SNB-19 CNS = test system: SNB-19 CNS
U251 CNS = test system: U251 CNS
PC-3 prostate = test system: PC-3 prostate
SK-MEL-5 melanoma = test system: SK-MEL-5 melanoma
UACC-62 melanoma = test system: UACC-62 melanoma
LOX IMVI melanoma = test system: LOX IMVI melanoma
SK-MEL-28 melanoma = test system: SK-MEL-28 melanoma
SK-MEL-2 melanoma = test system: SK-MEL-2 melanoma
EKVX NSCLC = test system: EKVX NSCLC
SN12C renal = test system: SN12C renal
UO-31 renal = test system: UO-31 renal
TK-10 renal = test system: TK-10 renal
ACHN renal = test system: ACHN renal
CAKI-1 renal = test system: CAKI-1 renal
A498 renal = test system: A498 renal
CCRF-CEM leukemia = test system: CCRF-CEM leukemia
MOLT-4 leukemia = test system: MOLT-4 leukemia

Measured: growth

O=C(CN1C(=O)NC2NC(=O)NC21)N/N=C/c1cccc([N+](=O)[O-])c1 (stereo not given)
inactive: HCT-15 colon 100% | HT29 colon 107% | SNB-75 CNS 80% | SNB-19 CNS 98.8% | U251 CNS 111% | PC-3 prostate 106% | SK-MEL-5 melanoma 100% | UACC-62 melanoma 88.8% | LOX IMVI melanoma 98.1% | SK-MEL-28 melanoma 111% | SK-MEL-2 melanoma 113% | EKVX NSCLC 102% | SN12C renal 96.5% | UO-31 renal 88.4% | TK-10 renal 106% | ACHN renal 104% | CAKI-1 renal 85.8% | A498 renal 95.8% | CCRF-CEM leukemia 106% | MOLT-4 leukemia 106%

Cc1nn(-c2ccccc2)c(Oc2ccccc2)c1/C=N/NC(=O)Cn1c(=O)sc2ccccc21
active: SK-MEL-5 melanoma -47.7%
inactive: HCT-15 colon 56.7% | HT29 colon 46.8% | SNB-75 CNS 48.6% | SNB-19 CNS 61.1% | U251 CNS 51.3% | PC-3 prostate 44.5% | UACC-62 melanoma 52.1% | LOX IMVI melanoma 48.7% | SK-MEL-28 melanoma 87.5% | SK-MEL-2 melanoma 42.6% | EKVX NSCLC 33.3% | SN12C renal 61.4% | UO-31 renal 35% | TK-10 renal 60.7% | ACHN renal 47.2% | CAKI-1 renal 33.4% | A498 renal 45.6% | CCRF-CEM leukemia 49.9% | MOLT-4 leukemia 10.3%

Cc1c(CC(=O)Nc2ccccc2)nnn1-c1ccccc1
inactive: HCT-15 colon 101% | HT29 colon 111% | SNB-75 CNS 104% | SNB-19 CNS 102% | U251 CNS 102% | PC-3 prostate 104% | SK-MEL-5 melanoma 101% | UACC-62 melanoma 97.7% | LOX IMVI melanoma 97.7% | SK-MEL-28 melanoma 112% | SK-MEL-2 melanoma 107% | EKVX NSCLC 104% | SN12C renal 108% | UO-31 renal 88.2% | TK-10 renal 101% | ACHN renal 109% | CAKI-1 renal 97.5% | A498 renal 108% | CCRF-CEM leukemia 105% | MOLT-4 leukemia 99.7%

CSc1nn2c(-c3cc4cc(Br)ccc4oc3=O)ccnc2c1C#N
inactive: HCT-15 colon 102% | HT29 colon 114% | SNB-75 CNS 90.5% | SNB-19 CNS 105% | U251 CNS 102% | PC-3 prostate 105% | SK-MEL-5 melanoma 101% | UACC-62 melanoma 99.7% | LOX IMVI melanoma 97.4% | SK-MEL-28 melanoma 105% | SK-MEL-2 melanoma 104% | EKVX NSCLC 92.2% | SN12C renal 102% | UO-31 renal 89.8% | TK-10 renal 157% | ACHN renal 105% | CAKI-1 renal 92.9% | A498 renal 104% | CCRF-CEM leukemia 101% | MOLT-4 leukemia 104%

O=C1/C(=C/c2cccc(Br)c2)COc2ccc(O)c(O)c21
inactive: SNB-75 CNS 15.1% | SK-MEL-5 melanoma 23.3% | EKVX NSCLC 41.9% | TK-10 renal 12% | A498 renal 112%
active: HCT-15 colon -7.69% | HT29 colon 2.91% | SNB-19 CNS 1.36% | U251 CNS -85.3% | PC-3 prostate -35.1% | UACC-62 melanoma -72.2% | LOX IMVI melanoma -90.8% | SK-MEL-28 melanoma -17.2% | SK-MEL-2 melanoma -14.8% | SN12C renal -73.8% | UO-31 renal -100% | ACHN renal -92.8% | CAKI-1 renal -54.4% | CCRF-CEM leukemia 4.21% | MOLT-4 leukemia 2.59%

COc1ccc(-c2cn(Cc3ccc4c(Br)cc(Br)c(O)c4n3)nn2)cc1
active: UO-31 renal -92.3% | ACHN renal -68.7%
inactive: HCT-15 colon 39.3% | HT29 colon 89.5% | SNB-75 CNS 71.6% | SNB-19 CNS 96.9% | U251 CNS 97.3% | PC-3 prostate 91.4% | SK-MEL-5 melanoma 98.6% | UACC-62 melanoma 95.6% | LOX IMVI melanoma 49.4% | SK-MEL-28 melanoma 96.3% | SK-MEL-2 melanoma 101% | EKVX NSCLC 84.2% | SN12C renal 100% | TK-10 renal 91.3% | CAKI-1 renal 61.6% | A498 renal 99.6% | CCRF-CEM leukemia 73.9% | MOLT-4 leukemia 87%

CN1CCN(Cc2ccc(NC(=O)c3cncc(C#Cc4cnc(N)c5ncccc45)c3)cc2Cl)CC1
inactive: HCT-15 colon 63.8% | HT29 colon 52.4% | SNB-75 CNS 105% | SNB-19 CNS 106% | PC-3 prostate 91.6% | SK-MEL-5 melanoma 78.4% | UACC-62 melanoma 98.5% | LOX IMVI melanoma 86.5% | SK-MEL-28 melanoma 45.1% | SK-MEL-2 melanoma 56.5% | EKVX NSCLC 106% | SN12C renal 92.5% | UO-31 renal 64.7% | TK-10 renal 104% | ACHN renal 41.8% | CAKI-1 renal 73.5% | A498 renal 104% | MOLT-4 leukemia 83%
active: U251 CNS -64.6% | CCRF-CEM leukemia -2.07%

CCN1CCN(CCOc2ccc(CNc3ccc4nc(CCC5CCCCC5)[nH]c4c3)cc2)CC1
active: HCT-15 colon -17.7% | HT29 colon 8.35% | U251 CNS -19.7% | SK-MEL-5 melanoma -96.5% | UACC-62 melanoma -16.4% | LOX IMVI melanoma -78.6% | SK-MEL-28 melanoma -88% | SK-MEL-2 melanoma -3.49% | UO-31 renal -24.9% | CAKI-1 renal 0.23% | CCRF-CEM leukemia 8.27%
inactive: SNB-75 CNS 79.8% | SNB-19 CNS 39.3% | PC-3 prostate 42% | EKVX NSCLC 71.3% | SN12C renal 67.8% | TK-10 renal 81.2% | ACHN renal 40.9% | A498 renal 43.9% | MOLT-4 leukemia 20%

CC1(C)CC[C@]2(CO)CC[C@]3(C)[C@H](CC[C@@H]4[C@@]5(C)CC[C@H](O)C(C)(C)[C@@H]5CC[C@]43C)[C@H]2[C@H]1O
active: SNB-75 CNS -33.7%
inactive: HCT-15 colon 93.4% | HT29 colon 56.3% | SNB-19 CNS 96.1% | U251 CNS 62.3% | PC-3 prostate 68.2% | SK-MEL-5 melanoma 91.8% | UACC-62 melanoma 90.6% | LOX IMVI melanoma 76.2% | SK-MEL-28 melanoma 91.2% | SK-MEL-2 melanoma 104% | EKVX NSCLC 106% | SN12C renal 65.6% | UO-31 renal 114% | TK-10 renal 58.7% | ACHN renal 77.2% | CAKI-1 renal 99.9% | A498 renal 91.5% | CCRF-CEM leukemia 98.5% | MOLT-4 leukemia 86.3%

C#CCOC(=O)C(N)CSSCC(N)C(=O)O (stereo not given)
inactive: HCT-15 colon 108% | HT29 colon 102% | SNB-75 CNS 76.1% | SNB-19 CNS 103% | U251 CNS 105% | PC-3 prostate 91.6% | SK-MEL-5 melanoma 105% | UACC-62 melanoma 98% | LOX IMVI melanoma 98.7% | SK-MEL-28 melanoma 96.4% | SK-MEL-2 melanoma 89.2% | EKVX NSCLC 102% | SN12C renal 105% | UO-31 renal 83.5% | TK-10 renal 100% | ACHN renal 91.7% | CAKI-1 renal 90.7% | A498 renal 116% | CCRF-CEM leukemia 99.4% | MOLT-4 leukemia 102%

CCCCC/C=C/CCC(=O)N[C@H]1[C@H](Oc2c3cc4cc2Oc2ccc(cc2Cl)[C@@H](O[C@@H]2O[C@H](CO)[C@@H](O)[C@H](O)[C@H]2NC(C)=O)[C@@H]2NC(=O)[C@H](NC(=O)[C@@H]4NC(=O)[C@H]4NC(=O)[C@@H](Cc5ccc(c(Cl)c5)O3)NC(=O)[C@@H](N)c3ccc(O)c(c3)Oc3cc(O)cc4c3)c3ccc(O)c(c3)-c3c(O[C@H]4O[C@H](CO)[C@@H](O)[C@H](O)[C@@H]4O)cc(O)cc3[C@H](C(=O)O)NC2=O)O[C@H](CO)[C@H](O)[C@@H]1O
inactive: HCT-15 colon 111% | HT29 colon 103% | SNB-75 CNS 109% | SNB-19 CNS 87.3% | U251 CNS 95.7% | PC-3 prostate 89.9% | SK-MEL-5 melanoma 108% | UACC-62 melanoma 96.4% | LOX IMVI melanoma 91.5% | SK-MEL-28 melanoma 119% | SK-MEL-2 melanoma 112% | EKVX NSCLC 96.4% | SN12C renal 94.7% | UO-31 renal 82% | TK-10 renal 112% | ACHN renal 103% | CAKI-1 renal 84.1% | A498 renal 102% | CCRF-CEM leukemia 113% | MOLT-4 leukemia 101%

COC(=O)c1cc(-c2ccc(OC)c(OC)c2)[nH]c1N/N=C/c1c(Cl)cccc1Cl
active: SNB-75 CNS 4.55% | CAKI-1 renal 6.72%
inactive: HCT-15 colon 28.4% | HT29 colon 13.7% | SNB-19 CNS 36.1% | U251 CNS 30.2% | PC-3 prostate 26.3% | SK-MEL-5 melanoma 12.7% | UACC-62 melanoma 38.2% | LOX IMVI melanoma 39.3% | SK-MEL-28 melanoma 56.4% | SK-MEL-2 melanoma 53.6% | EKVX NSCLC 39.9% | SN12C renal 59.1% | UO-31 renal 52.4% | TK-10 renal 57.2% | ACHN renal 54.4% | A498 renal 27.6% | CCRF-CEM leukemia 19.7% | MOLT-4 leukemia 39.4%

N#CC1=C(N)Oc2c(ccc3cccnc23)C1c1ccccc1 (stereo not given)
active: SNB-75 CNS -6.14% | SK-MEL-5 melanoma 6.58% | A498 renal 9.1%
inactive: HCT-15 colon 28% | HT29 colon 12.6% | SNB-19 CNS 52.7% | U251 CNS 23.1% | PC-3 prostate 22.8% | UACC-62 melanoma 47.2% | LOX IMVI melanoma 33.7% | SK-MEL-28 melanoma 49.4% | SK-MEL-2 melanoma 43.2% | EKVX NSCLC 51.8% | SN12C renal 49.5% | UO-31 renal 43.6% | TK-10 renal 73% | ACHN renal 45.8% | CAKI-1 renal 39.9% | CCRF-CEM leukemia 15.7% | MOLT-4 leukemia 39.2%

CCOC(=O)c1ccc2c(c1)c1c(C)c3cnccc3c(C)c1n2C
active: HCT-15 colon -64.9% | HT29 colon -44.6% | SNB-75 CNS -45% | SNB-19 CNS -15% | U251 CNS -45.1% | PC-3 prostate -21.7% | SK-MEL-5 melanoma -99% | UACC-62 melanoma -77.3% | LOX IMVI melanoma -62.2% | SK-MEL-28 melanoma -97.7% | SK-MEL-2 melanoma -89% | EKVX NSCLC -13.4% | SN12C renal -58.2% | UO-31 renal -53.6% | TK-10 renal -65.3% | ACHN renal -95% | CAKI-1 renal -25% | A498 renal -78.7% | CCRF-CEM leukemia -2.56% | MOLT-4 leukemia 2.2%

CN(CCNc1ccc(C(=N)N)cc1)c1ccc(C(=N)N)cc1
inactive: HCT-15 colon 84.5% | HT29 colon 101% | SNB-75 CNS 96.8% | SNB-19 CNS 104% | U251 CNS 81.2% | PC-3 prostate 82.2% | SK-MEL-5 melanoma 67% | UACC-62 melanoma 72.6% | LOX IMVI melanoma 82.4% | SK-MEL-28 melanoma 94.8% | SK-MEL-2 melanoma 90.4% | EKVX NSCLC 84.1% | SN12C renal 39.3% | UO-31 renal 88.3% | TK-10 renal 94.1% | ACHN renal 78.4% | CAKI-1 renal 62% | A498 renal 57.7% | MOLT-4 leukemia 87.6%
active: CCRF-CEM leukemia 7.18%
